High-throughput results deposited in PubChem BioAssay by National Center for Advancing Translational Sciences (NCATS).
Cycloheximide cs: counter-screen hit for Shiga toxin inhibitors, cycloheximide | hit rate 12% among 300,000 | cell reporter, cycloheximide protein synthesis inhibition counterscreen | max response, %; in the data active = max response mostly above about 13%, no sharp cut-off; inactive = mostly below about 14%; note: read at 38.3 µM for the half of the compounds with a filed dose; 0% is about no effect
Shiga toxin inh: Shiga toxin inhibition; Vero cells, Shiga toxin protein synthesis inhibition reporter; inhibition, % at 38.7 µM; hit rate 9.2% among 290,000; AID 2315; in the data active = inhibition mostly above about 28%, no sharp cut-off; inactive = mostly below about 43%; note: 0% is about no effect
VACV Venus inh: vaccinia inhibition (Venus reporter); Potency, µM (titrated, usually from 36.5 µM), without a hit: at the highest dose activity change, negative = inhibition, usual class: inhibitors; AID 720580; hit rate 0.46% among 330,000; Vaccinia virus Venus reporter expression, fluorescence; calls by dose curve; tested in A549 cells; note: potency is the fitted concentration of half-maximal effect; % is set by controls: 0 for no effect and ±100 for the full control effect; nearly all actives have a fitted effect of over 30% in size
MARV entry inh: Marburg virus entry inhibition | Marburg virus pseudotyped entry inhibition, cell reporter | hit rate 1.8% among 300,000 | Potency, µM (doses to about 37.8 µM), without a hit: at the highest dose activity change, negative = inhibition, most hits filed as inhibitors; calls by dose curve; tested in HEK293 cells; note: potency is the fitted concentration of half-maximal effect; % is set by controls: 0 for no effect and ±100 for the full control effect
Lassa entry inh: blocks Lassa virus binding to or entry into cells. hit rate 1.2% among 300,000. Lassa virus pseudotype entry inhibition, cell reporter. Potency, µM (series often up to 37.9 µM), inactives show top-dose activity change, negative = inhibition, actives largely listed as inhibitors; calls by dose curve; tested in HEK293 cells; note: potency is the fitted concentration of half-maximal effect; % is set by controls: 0 for no effect and ±100 for the full control effect; nearly all actives have a fitted effect of over 50% in size
VACV mCherry inh: vaccinia inhibition (mCherry reporter) | Vaccinia virus mCherry reporter infection, fluorescence | Potency, µM (top dose mostly 36.5 µM), inactives show top-dose activity change, negative = inhibition, actives largely listed as inhibitors | hit rate 0.63% among 310,000 | AID 720579; calls by dose curve; tested in A549 cells; note: potency is the fitted concentration of half-maximal effect; % is set by controls: 0 for no effect and ±100 for the full control effect; nearly all actives have a fitted effect of over 35% in size
* hit, by the source's call; i = inactive; ? = inconclusive; . = not tested or not shown; [ ] = another dose, or the depositor's remark. This is one part of a sample in which hits are shown more often than they occur.

SMILES	Cycloheximide cs	Shiga toxin inh	VACV Venus inh	MARV entry inh	Lassa entry inh	VACV mCherry inh
COc1ccccc1N1CCN(C(=O)c2cc3c(=O)n(C)c4ccccc4c3s2)CC1	.	.	-10%	-27%[46.1 µM]	10%[46.1 µM]	-27%
Cc1cc(C)nc(N/N=C/C(Cl)=C/c2ccccc2)n1	30*	50*	.	?	?	.
CN(Cc1cccc2ncccc12)C(=O)c1cnn(-c2ncc3c(n2)-c2ccccc2CC3)c1C1CC1	.	.	?	.	.	-29%
CCOC(=O)c1ccc(NC(=O)CC2C(=O)N(c3ccc(F)cc3)C(=O)N2CCC(C)C)cc1 (stereo unspecified)	13	21	.	26µM*	?	.
C=C(C)[C@@H]1CC2=C(OC)C(CC=C(C)C)(CC=C(C)C)C(=O)C(C(=O)c3ccccc3)=C2O1	.	.	.	-15%[14.2 µM]	.	.
Cc1ccc(C)c(OCC(=O)N(Cc2ccccc2)c2c(N)n(Cc3ccccc3)c(=O)[nH]c2=O)c1	.	.	?	2%	-27%	28µM*
Cc1ccc(C(=O)Nc2ccc(S(=O)(=O)N3CCCC3)cc2)s1	14*	50	.	.	.	.
Nn1c(SCc2ccc(F)cc2)nnc1-c1ccccn1	34*	68*	-10%[7.34 µM]	30%[46.1 µM]	?	-8%[7.34 µM]
CC1CCCCN1CC(=O)Nc1cc(S(=O)(=O)N2CCOCC2)ccc1N1CCCC1 (stereo unspecified)	-1	-18	-6%	-7%[46.1 µM]	-16%	8%
COc1ccc(CNC(=O)C2Cc3cc(S(=O)(=O)N4CCCCCC4)ccc3N2C(C)=O)cc1 (stereo unspecified)	.	.	-5%	.	26%[46.1 µM]	-2%
CC(=O)OC1(C)CC(C)C(=O)C(C(O)CC2CC(=O)NC(=O)C2)C1 (stereo unspecified)	.	.	0.1µM*	.	.	?
CC1CC(C)CN(S(=O)(=O)c2ccc(C(=O)Nc3nnc(-c4cccs4)o3)cc2)C1 (stereo unspecified)	-4	-15	-23%	7.9µM*	?	-30%
Cc1ccc(-c2nc(N3CCOCC3)s[n+]2-c2ccccc2)cc1	62*	85*	-9%	?	?	-25%
O=C(NCCc1ccccc1)C(=O)Nc1cccc(Br)c1	.	.	-16%	.	18%[46.1 µM]	-13%
COc1ccccc1C(CNC(=S)NCc1ccccc1)N1CCCC1 (stereo unspecified)	-6	-15	-28%	5.6µM*	0%[46.1 µM]	-16%
O=C(Cn1c(C(=O)OCCO)cc2ccccc21)c1ccccc1	-2	.	-9%	?	?	-26%
CCOC(=O)c1cc(C)n(CC2CCC(C(=O)Nc3ccc(C)cc3)CC2)c1C (stereo unspecified)	.	.	-30%	.	8%[46.1 µM]	-27%
O=C(Cn1nnc(-c2ccccc2F)n1)N1CCCCC1	35*	50*	.	.	.	.
Cc1ccc(SCc2cn3cccnc3n2)cc1	41*	57*	2%	29%	15%	.
N/C(=N\OC(=O)COc1ccc(Cl)cc1Cl)c1ccncc1	43*	85*	.	.	.	.
O=c1[nH]c(SCc2ccccc2Cl)nc2c1CCCC2	10	14	.	-3%	1%	.
c1ccc(-c2csc(-n3cnnn3)n2)cc1	7	55	.	?	?	.
CCc1ccc(C2NC(=S)NC3=C2C(=O)N(c2ccccc2OC)C(c2ccc(CC)cc2)N3)cc1 (stereo unspecified)	-1	22	.	-7%	4%	.
COc1ccc(C(=O)/C=C/C(=O)N(CC(=O)NCCC(C)C)Cc2cccs2)c(O)c1	7	-5	.	21µM*	?	.
O=C1C(Cl)=C(Nc2ccccc2O)C(=O)N1c1ccccc1	45*	67*	.	8%	1%	.
SMILES	Cycloheximide cs	Shiga toxin inh	VACV Venus inh	MARV entry inh	Lassa entry inh	VACV mCherry inh
Cc1cc(C(=O)CSc2nc(N)cc(N)n2)c(C)n1-c1cccc(C(F)(F)F)c1	-3	-7	.	-27%	-8%	.
O=C1CCCCC1Sc1nnc(-c2ccc3c(c2)OCO3)o1 (stereo unspecified)	-12	-28	-6%	5.6µM*	?	-9%
CN(CC(=O)Nc1ccc(F)c(F)c1F)C(=O)C1(c2ccccc2)CC1	.	.	-3%	.	.	i
Cc1cccc(NC(=O)c2cnc3n(c2=O)CCS3)c1	21*	17*	.	-8%	?	.
O=C(COc1ccc([N+](=O)[O-])cc1)Nc1nc(-c2ccccn2)cs1	.	.	?	?	?	5.6µM*
CCOC(=O)c1ccc(NC[C@@H](O)COc2ccccc2)cc1	.	.	.	-2%[46.1 µM]	.	.
O=C(NCCC1=CCCCC1)NC12CC3CC(CC(C3)C1)C2	44*	70*	.	-18%	?	.
COc1cc(C(=O)NCCNC(=O)c2cnccn2)cc(OC)c1OC	-4	-4	-7%	4%[46.1 µM]	-1%	i
O=C(NNC1=Nc2ccccc2SC1)c1cccc([N+](=O)[O-])c1	0	14	-11%	?	?	-21%
Cc1ccc(/C=N/NC(=S)NCCc2ccccc2)s1	17	12	.	.	.	.
Cc1cc(C)cc(C(=O)N(c2ccccn2)C(C)c2ccco2)c1 (stereo unspecified)	1	16	.	-17%	-5%	.
COC(=O)c1ccc2nc(NC(=O)CCS(=O)(=O)c3ccccc3)sc2c1	-1	-1	-24%	?	-13%[46.1 µM]	-26%
N/C(=N\OC(=O)Cc1ccccc1[N+](=O)[O-])c1ccncc1	-2	-7	-12%	?	20%	-6%
COC(=O)[C@H]1[C@@H](c2cccc(C(F)(F)F)c2)NC(=O)N(Cc2ccccc2)[C@@H]1C	.	.	.	25%[14.2 µM]	.	.
O=c1c(-c2ccc(Cl)cc2)c(C(F)(F)F)oc2c(CN3CCCCC3)c(O)ccc12	.	.	-9%	6%[46.1 µM]	-2%[46.1 µM]	-14%
COc1cc(NC(=O)CSc2nc(C)cc(C)n2)cc(OC)c1OC	-3	-7	-16%	?	6%	i
COC(=O)C1=Nc2ccccc2/C1=C\c1c(O)n(-c2ccc(Br)cc2)c(=O)[nH]c1=O	1	-13	-4%	-18%	-1%	-10%
O=C(Nc1ccccn1)c1cc2ccccc2o1	-2	-7	-6%	?	4.6µM*	i
CN1CCN(C(=O)c2cc3sc4ccccc4c3s2)CC1	39*	49	-16%	-28%[46.1 µM]	-11%[46.1 µM]	-6%
C=CCNC(=O)C1CC(=O)N(c2ccc(OCc3ccc(F)cc3)cc2)C1 (stereo unspecified)	47*	72*	.	.	.	.
COc1ccc(NC(=O)c2cccc(N3C(=O)C4C5C=CC(C5)C4C3=O)c2)cc1Cl (stereo unspecified)	-1	14	-7%	12%[46.1 µM]	-27%	-10%
O=S(=O)(c1cccs1)N1CCN(c2ccc(Cl)cc2)CC1	-9	-4	-5%	6%[46.1 µM]	-12%[46.1 µM]	-2%
O=C(Nc1nc(-c2ccc3c(c2)OCCO3)cs1)c1ccc(Br)o1	.	.	-19%	.	.	i
C#CCN1C(=O)[C@]2(O[C@H](C)CC3=CCCC32)c2c(Br)cccc21 (stereo partly specified)	.	.	.	-15%[14.2 µM]	?	.
CCCc1cc(C(N)=O)c(NC(=O)c2ccoc2C)s1	8	-3	.	-21%	14%	.
Cc1cccc(N2CCN(C(=O)CN3C(=O)NC(C)(C)C3=O)CC2)c1C	31*	74*	.	.	.	.
CN(C)/C=C/C(=O)c1ccc(F)cc1	21*	99	.	4%	7%	.
Cn1c(=O)n(-c2ccc3c(c2)OCO3)c2nc(-c3ccc(Cl)cc3)nc(C(N)=O)c21	.	.	-6%	?	22%[46.1 µM]	i
